According to PubChem BioAssay (EPA / NIEHS):
Results filed as inconclusive are left out. The source made the active and inactive calls. How the source made its calls, unless noted: active means hit-call score of the fitted dose curve at least 0.9, where 1 is the maximum; inactive means score below 0.9.

Legend:
[1] = ACEA_ER_80hr: ACEA Biosciences xCELLigence Real-Time Cell Analysis on Estrogen Receptor Agonism for Proliferation (AID 2282667; active means hit-call score of the fitted dose curve at least 0.9, where 1 is the maximum); conditions: T47D proliferation, impedance (xCELLigence), 80 h
How it was run: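 Impedance readout (RT-CES) of T47D proliferation at 80 h post-dose; gain of signal vs DMSO baseline. Compounds: 8 conc, 1:4 serial, top 100 uM final, ≤0.5% DMSO; biological duplicate.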

[2] = target: CCAAT/enhancer-binding protein beta (Homo sapiens) (UniProt P17676); test: ATG_C_EBP_CIS: Attagene CIS-FACTORIAL HepG2 Assay for human CCAAT/Enhancer Binding Protein (C/EBP) beta (AID 2282927); conditions: HepG2 Attagene cis-factorial transcription factor reporter; actives raise or lower the signal
CCAAT/enhancer-binding protein beta (Homo sapiens), sequence (P17676 whole entry, looked up): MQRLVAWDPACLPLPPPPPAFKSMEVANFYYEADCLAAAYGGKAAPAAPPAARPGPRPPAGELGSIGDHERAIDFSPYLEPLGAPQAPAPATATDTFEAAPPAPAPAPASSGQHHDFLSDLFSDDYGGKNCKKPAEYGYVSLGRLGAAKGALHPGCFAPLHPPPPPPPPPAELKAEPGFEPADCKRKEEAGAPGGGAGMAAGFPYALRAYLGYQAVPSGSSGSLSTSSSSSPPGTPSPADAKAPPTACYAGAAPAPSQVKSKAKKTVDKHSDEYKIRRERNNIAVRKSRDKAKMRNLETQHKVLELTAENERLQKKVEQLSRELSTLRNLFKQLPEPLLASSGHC
How it was run: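 Following a 24 h incubation with test chemical, transfected HepG2 cells yielded RNA whose reporter transcripts were quantified by RT-PCR and fluorescent capillary electrophoresis, with DMSO serving as baseline for bidirectional fitting.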

[3] = ATG_CMV_CIS: Attagene CIS-FACTORIAL HepG2 Assay for human CMV (Internal Marker) (AID 2282928); conditions: HepG2 CMV promoter reporter, transcription factor profiling; actives raise or lower the signal;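 further: endpoint acts as a background internal control marker rather than a target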
How it was run: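 Reporter transcripts from transfected HepG2 cells are isolated after 24 h of chemical dosing, reverse-transcribed and amplified. Fragments labeled with 6-FAM are cut with HpaI and quantified by capillary electrophoresis; DMSO defines baseline.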

[4] = ATG_DR4_LXR_CIS: Attagene CIS-FACTORIAL HepG2 Assay for human Liver X Receptor (LXR), DR4 submotif (AID 2282929); conditions: HepG2 Attagene DR4 cis-reporter, mRNA transcription; actives raise or lower the signal
How it was run: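 DR4 cis-reporter in HepG2, 24 h exposure. Detection: RT-PCR, 6-FAM labelling, CE fragment analysis. Endpoint fitted bidirectionally, DMSO = baseline.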

[5] = ATG_AP_1_CIS: Attagene CIS-FACTORIAL HepG2 Assay for human Activator Protein 1 (AP-1) (AID 2282931); conditions: HepG2 Attagene cis-factorial AP-1 reporter mRNA; actives raise or lower the signal
How it was run: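 Cis-regulated reporter units transiently expressed in HepG2 report endogenous transcription-factor activity. Signal: reporter mRNA at 24 h, via RT-PCR and fluorescent capillary electrophoresis. Endpoint derived by bidirectional fitting, DMSO as negative control.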

[6] = target: Retinoic acid receptor alpha (Homo sapiens) (UniProt P10276); test: ATG_DR5_RAR_CIS: Attagene CIS-FACTORIAL HepG2 Assay for human Retinoic Acid Receptor Alpha (RARE), DR5 submotif (AID 2282934); conditions: HepG2 Attagene cis-factorial RARE DR5 reporter, mRNA; actives raise or lower the signal;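 on AC50: reporter responds to endogenous RAR alpha beta and gamma in HepG2 not RARA alone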
Retinoic acid receptor alpha (Homo sapiens), sequence (P10276 whole entry, looked up): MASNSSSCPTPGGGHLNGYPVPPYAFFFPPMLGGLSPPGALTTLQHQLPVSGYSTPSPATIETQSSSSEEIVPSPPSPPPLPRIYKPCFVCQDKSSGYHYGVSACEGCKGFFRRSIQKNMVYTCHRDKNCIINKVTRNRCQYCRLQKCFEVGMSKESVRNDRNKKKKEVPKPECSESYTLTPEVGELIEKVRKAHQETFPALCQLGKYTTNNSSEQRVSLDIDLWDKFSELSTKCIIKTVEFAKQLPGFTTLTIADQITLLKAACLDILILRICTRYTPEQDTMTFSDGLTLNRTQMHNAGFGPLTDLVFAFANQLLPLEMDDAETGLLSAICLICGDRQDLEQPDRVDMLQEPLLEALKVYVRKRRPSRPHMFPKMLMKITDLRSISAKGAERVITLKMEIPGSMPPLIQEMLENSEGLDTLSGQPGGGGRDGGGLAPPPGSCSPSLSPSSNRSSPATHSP
How it was run: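 Endpoint fitted in both directions relative to DMSO as negative control. It reflects DR5 cis-element reporter mRNA induction in transiently transfected HepG2 cells, measured 24 h after dosing through RT-PCR and fluorescent capillary electrophoresis.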

[7] = target: Transcription factor E2F1 (Homo sapiens) (UniProt Q01094); test: ATG_E2F_CIS: Attagene CIS-FACTORIAL HepG2 Assay for human E2F Transcription Factor 1 (AID 2282935); conditions: HepG2 Attagene cis-reporter, E2F reporter RNA transcripts; actives raise or lower the signal
Transcription factor E2F1 (Homo sapiens), sequence (Q01094 whole entry, looked up): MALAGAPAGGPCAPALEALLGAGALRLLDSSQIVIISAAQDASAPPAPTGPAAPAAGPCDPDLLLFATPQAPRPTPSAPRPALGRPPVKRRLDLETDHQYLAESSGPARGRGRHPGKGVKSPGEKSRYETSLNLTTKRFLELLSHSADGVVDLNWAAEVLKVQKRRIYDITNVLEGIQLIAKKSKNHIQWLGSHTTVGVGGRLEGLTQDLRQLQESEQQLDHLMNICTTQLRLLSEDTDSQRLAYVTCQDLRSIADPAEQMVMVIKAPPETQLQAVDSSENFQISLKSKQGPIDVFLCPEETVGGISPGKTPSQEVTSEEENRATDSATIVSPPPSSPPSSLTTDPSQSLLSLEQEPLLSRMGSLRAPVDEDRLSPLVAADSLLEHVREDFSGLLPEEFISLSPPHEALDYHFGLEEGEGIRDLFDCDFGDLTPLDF
How it was run: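 First, HepG2 cells were transfected with reporter transcription units. Next, they were dosed for 24 h. Then RNA was isolated, converted to cDNA, PCR-amplified, FAM-labeled, HpaI-digested and analyzed by capillary electrophoresis.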

[8] = ATG_E_Box_CIS: Attagene CIS-FACTORIAL HepG2 Assay for human Enhancer Box (E-box) (AID 2282936); conditions: HepG2 E-box cis-reporter transcription, actives raise or lower the signal
How it was run: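 Endogenous transcription factor activity was sensed in human HepG2 liver cells through transfected cis-promoter reporter units. After 24 h of dosing, total RNA was reverse-transcribed and reporter cDNA resolved by capillary electrophoresis.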

[9] = ATG_M_61_CIS: Attagene CIS-FACTORIAL HepG2 Assay for M61 Transcription Factor (Internal Marker) (AID 2282937); conditions: HepG2 Attagene CIS-FACTORIAL M61 internal marker reporter; actives raise or lower the signal
How it was run: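 Background-control endpoint: HepG2 cells with cis-regulated reporter constructs, 24 h exposure, reporter mRNA detected via fluorescent primer extension and capillary electrophoresis; values from bidirectional fitting with DMSO baseline.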

[10] = ATG_EGR_CIS: Attagene CIS-FACTORIAL HepG2 Assay for human Early Growth Response 1 (EGR1) (AID 2282938); conditions: HepG2 Attagene CIS-FACTORIAL EGR reporter mRNA; actives raise or lower the signal
How it was run: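 Endpoint derived by bidirectional fitting versus DMSO vehicle. Method: cis-promoter reporter units transfected into HepG2, 24 h dosing, RNA isolation, RT-PCR with 6-FAM primer extension and HpaI digestion, then capillary electrophoresis fluorescence detection.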

[11] = ATG_M_19_CIS: Attagene CIS-FACTORIAL HepG2 Assay for M19 Transcription Factor (Internal Marker) (AID 2282939); conditions: HepG2 Attagene CIS-FACTORIAL M19 internal marker reporter; actives raise or lower the signal
How it was run: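 HepG2, MRTU transient transfection, 24 h dosing. Total RNA → RT-PCR → 6-FAM primer extension → HpaI digest → CE fluorescence. Bidirectional curve fit, DMSO negative control.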

[12] = ATG_ERE_CIS: Attagene CIS-FACTORIAL HepG2 Assay for Estrogen Response Element (ERE) (AID 2282940); conditions: HepG2 ERE cis-reporter, Attagene RNA transcript; actives raise or lower the signal
How it was run: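 After a 24 h chemical treatment, RNA from reporter-transfected HepG2 cells is reverse-transcribed, PCR-amplified and fluorescently labelled. Fragments separated by capillary electrophoresis give reporter signal; DMSO serves as negative control.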

[13] = ATG_Ets_CIS: Attagene CIS-FACTORIAL HepG2 Assay for human Erythroblast Transformation Specific (ETS) (AID 2282941); conditions: HepG2 ETS cis-reporter transcription, actives raise or lower the signal
How it was run: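 Bidirectional fit versus DMSO of reporter mRNA signal, detected by RT-PCR and capillary electrophoresis in HepG2 cells transiently transfected with cis-element reporters and dosed 24 h.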

[14] = target: Hepatocyte nuclear factor 3-beta (Homo sapiens) (UniProt Q9Y261); test: ATG_FoxA2_CIS: Attagene CIS-FACTORIAL HepG2 Assay for human Forkhead box A2 (FOXA2) (AID 2282942); conditions: HepG2 cis-reporter transcription factor activity, 24 h; actives raise or lower the signal
Hepatocyte nuclear factor 3-beta (Homo sapiens), sequence (Q9Y261 whole entry, looked up): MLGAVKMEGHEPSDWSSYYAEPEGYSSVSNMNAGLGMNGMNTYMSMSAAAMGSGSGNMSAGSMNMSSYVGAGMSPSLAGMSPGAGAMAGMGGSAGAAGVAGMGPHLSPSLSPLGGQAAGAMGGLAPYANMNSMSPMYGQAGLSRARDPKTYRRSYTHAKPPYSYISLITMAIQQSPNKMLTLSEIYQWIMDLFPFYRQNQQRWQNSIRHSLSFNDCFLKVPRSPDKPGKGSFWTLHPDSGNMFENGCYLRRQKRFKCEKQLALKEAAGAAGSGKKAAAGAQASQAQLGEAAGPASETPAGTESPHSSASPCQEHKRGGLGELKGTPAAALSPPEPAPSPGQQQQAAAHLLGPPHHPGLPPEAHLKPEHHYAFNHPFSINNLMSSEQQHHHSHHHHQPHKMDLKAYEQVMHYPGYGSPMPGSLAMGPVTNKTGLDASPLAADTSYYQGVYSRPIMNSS
How it was run: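 Measured: reporter mRNA induction or loss in HepG2 transiently carrying multiple cis-regulated reporter units, 24 h after dosing. Quantified by RT-PCR plus capillary electrophoresis, normalised to DMSO.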

[15] = ATG_FoxO_CIS: Attagene CIS-FACTORIAL HepG2 Assay for human Forkhead box O (FoxO) (AID 2282943); conditions: HepG2 Attagene cis-reporter, FoxO element, mRNA; actives raise or lower the signal
How it was run: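 Values reflect reporter mRNA induction or loss in HepG2 cells 24 h post-dosing, fitted bidirectionally with DMSO as negative control and baseline. Detection used RT-PCR and fluorescence capillary electrophoresis.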

[16] = ATG_GATA_CIS: Attagene CIS-FACTORIAL HepG2 Assay for human GATA Binding Protein (AID 2282944); conditions: HepG2 GATA cis-element reporter, Attagene multiplex mRNA; actives raise or lower the signal
How it was run: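 Cells: HepG2, transiently transfected with cis-regulated reporter transcription units. Exposure: 24 h. Detection: RT-PCR plus capillary electrophoresis of FAM-labeled fragments. Analysis: bidirectional, DMSO as baseline.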

[17] = target: Aryl hydrocarbon receptor (Homo sapiens) (UniProt P35869); test: ATG_Ahr_CIS: Attagene CIS-FACTORIAL HepG2 Assay for human Aryl Hydrocarbon Receptor (Ahr) (AID 2282930); conditions: HepG2 AhR cis-factorial reporter transcription; actives raise or lower the signal
Aryl hydrocarbon receptor (Homo sapiens), sequence (P35869 whole entry, looked up): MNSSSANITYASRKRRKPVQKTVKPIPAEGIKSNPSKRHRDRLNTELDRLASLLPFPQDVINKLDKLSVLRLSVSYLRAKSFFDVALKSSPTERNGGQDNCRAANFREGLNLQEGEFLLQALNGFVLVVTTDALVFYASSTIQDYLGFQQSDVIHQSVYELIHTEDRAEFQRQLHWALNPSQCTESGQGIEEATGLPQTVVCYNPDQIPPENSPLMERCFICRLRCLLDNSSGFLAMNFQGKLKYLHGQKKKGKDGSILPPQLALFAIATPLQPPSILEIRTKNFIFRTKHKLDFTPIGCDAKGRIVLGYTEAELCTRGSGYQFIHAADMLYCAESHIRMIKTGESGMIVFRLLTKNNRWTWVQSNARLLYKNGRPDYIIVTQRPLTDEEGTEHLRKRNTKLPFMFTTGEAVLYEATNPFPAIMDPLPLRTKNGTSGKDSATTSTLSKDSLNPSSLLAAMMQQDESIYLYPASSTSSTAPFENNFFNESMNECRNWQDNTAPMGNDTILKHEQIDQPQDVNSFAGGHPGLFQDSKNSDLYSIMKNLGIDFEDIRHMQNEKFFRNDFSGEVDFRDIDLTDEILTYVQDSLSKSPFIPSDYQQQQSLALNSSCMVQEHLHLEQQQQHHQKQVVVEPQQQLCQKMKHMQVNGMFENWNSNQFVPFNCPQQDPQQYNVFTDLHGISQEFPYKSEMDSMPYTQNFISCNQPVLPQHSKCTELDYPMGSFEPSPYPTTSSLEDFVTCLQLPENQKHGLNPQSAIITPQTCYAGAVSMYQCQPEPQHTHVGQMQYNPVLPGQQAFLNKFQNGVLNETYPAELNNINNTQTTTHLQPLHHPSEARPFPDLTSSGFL
How it was run: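 Values derive from bidirectional fitting against DMSO negative control. Underlying signal: cis-element reporter mRNA in transiently transfected HepG2, harvested 24 h post-dose and measured by RT-PCR plus capillary electrophoresis.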

[18] = ATG_AP_2_CIS: Attagene CIS-FACTORIAL HepG2 Assay for human Activator Protein 2 (AP-2) (AID 2282932); conditions: HepG2 AP-2 cis-reporter, Attagene transcription factor profiling; actives raise or lower the signal
How it was run: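 Cells (HepG2) transfected with promoter-driven reporter constructs, treated 24 h. Total RNA reverse-transcribed, reporter cDNA PCR-amplified, FAM-labelled by primer extension, digested, resolved by capillary electrophoresis. Activity fitted both directions versus DMSO.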

[19] = ATG_BRE_CIS: Attagene CIS-FACTORIAL HepG2 Assay for human Bone Morphogenetic Protein (BMP) Response Element (BRE) (AID 2282933); conditions: HepG2 BMP response element reporter, Attagene transcription factor profiling; actives raise or lower the signal
How it was run: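 Fluorescence-labelled reporter cDNA fragments, separated by capillary electrophoresis, gave the signal for this component of a 52-readout multiplex. HepG2 cells were transfected, exposed to chemicals for 24 h, and compared with DMSO using bidirectional fitting.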

Measured: AC50

O=C(Cl)c1ccc(C(=O)Cl)cc1
not listed: [17] | [18] | [19]
inactive: all other assays above

CC=CC(=O)OCC(C)C
not listed: [2] | [13]
inactive: all other assays above

COC(=O)CC(C)CCC=C(C)C (stereo not given)
not listed: [8] | [9] | [13]
inactive: all other assays above

Nc1ccnc(=O)[nH]1
not listed: [10]
inactive: all other assays above

COC(=O)C=Cc1ccccc1
not listed: [8] | [17]
inactive: all other assays above

N#CC1(N)CCCCC1
not listed: [8] | [15]
inactive: all other assays above

CC(C)(C)NC(=O)[C@H]1CC[C@H]2[C@@H]3CC[C@H]4NC(=O)C=C[C@]4(C)[C@H]3CC[C@]12C
not listed: [4] | [8]
inactive: all other assays above

CC1OC(=O)C(C)OC1=O (stereo not given)
active: [1] 0.169 µM
not listed: [13]
inactive: all other assays above

O=C(O)c1cc(O)c2ccccc2c1O
active: [2] 5.04 µM | [4] 42.5 µM | [17] 0.0305 µM | [6] 22.8 µM | [7] 59.1 µM | [8] 8.86 µM | [12] 0.513 µM | [13] 57.9 µM
not listed: [15] | [18]
inactive: all other assays above

CCOB(OCC)OCC
not listed: [8] | [10] | [13]
inactive: all other assays above

N=C1C=CC(=C(c2ccc(N)cc2)c2ccc(N)cc2)C=C1
active: [2] 168 µM | [3] 33.4 µM | [4] 27.6 µM | [17] 8.36 µM | [18] 24.7 µM | [19] 33.4 µM | [8] 72.5 µM | [11] 100 µM | [13] 25.4 µM | [15] 180 µM | [16] 26.2 µM
inactive: [1] | [5] | [6] | [7] | [9] | [10] | [12] | [14]

CCC(C)C(=O)OCCc1ccccc1 (stereo not given)
active: [1] 1.68 µM
not listed: [8] | [17]
inactive: all other assays above

C=C(C)[C@@H]1CC=C(C)CC1
not listed: [6] | [18] | [19]
inactive: all other assays above

Clc1cc(Cl)c(Cl)c(Cl)c1Cl
active: [3] 50.7 µM
inactive: all other assays above
